Experiment [1] can be described thus: ATG_CRE_CIS: Attagene CIS-FACTORIAL HepG2 Assay for human cAMP Responsive Element (CRE) binding protein 3 (AID 2282926). As to conditions: HepG2 CRE cis-reporter, Attagene multiplexed mRNA; actives raise or lower the signal. The essentials: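 Endogenous transcription factor activity read via CRE-regulated reporter transcripts in transfected HepG2 cells. After 24 h exposure, RNA was reverse-transcribed, amplified, fluorescently labelled and sized by capillary electrophoresis; gain or loss fitted against DMSO.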

Experiment [2] can be described thus: ATG_CMV_CIS: Attagene CIS-FACTORIAL HepG2 Assay for human CMV (Internal Marker) (AID 2282928).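 Further: endpoint acts as a background internal control marker rather than a target.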 Conditions: HepG2 CMV promoter reporter, transcription factor profiling; actives raise or lower the signal. The method in brief: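 Readout: fluorescent reporter cDNA fragments separated by capillary electrophoresis after RT-PCR and HpaI cut. Cells: HepG2 carrying transfected cis-promoter reporter constructs, dosed 24 h. Endpoint serves as background internal-marker control, fit bidirectionally versus DMSO.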

A short description of experiment [3]: ATG_DR4_LXR_CIS: Attagene CIS-FACTORIAL HepG2 Assay for human Liver X Receptor (LXR), DR4 submotif (AID 2282929). As to conditions: HepG2 Attagene DR4 cis-reporter, mRNA transcription; actives raise or lower the signal. The essentials: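 HepG2, transient MRTU transfection, cis-element (DR4) promoter; 24 h compound exposure; total RNA → oligo(dT) RT → PCR → 6-FAM primer extension → HpaI cut → CE. Gain/loss vs DMSO, bidirectional fit.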

The target in experiment [4] is Aryl hydrocarbon receptor (Homo sapiens) (UniProt P35869). Briefly: ATG_Ahr_CIS: Attagene CIS-FACTORIAL HepG2 Assay for human Aryl Hydrocarbon Receptor (Ahr) (AID 2282930). As to conditions: HepG2 AhR cis-factorial reporter transcription; actives raise or lower the signal. The method in brief: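 HepG2 cells transiently transfected with cis-element-driven multiplexed reporter units; endogenous AhR activity read as reporter mRNA 24 h after dosing, via RT-PCR, 6-FAM labelling, HpaI digestion and capillary electrophoresis. Bidirectional fit relative to DMSO.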
Aryl hydrocarbon receptor (Homo sapiens), sequence (P35869 whole entry, looked up): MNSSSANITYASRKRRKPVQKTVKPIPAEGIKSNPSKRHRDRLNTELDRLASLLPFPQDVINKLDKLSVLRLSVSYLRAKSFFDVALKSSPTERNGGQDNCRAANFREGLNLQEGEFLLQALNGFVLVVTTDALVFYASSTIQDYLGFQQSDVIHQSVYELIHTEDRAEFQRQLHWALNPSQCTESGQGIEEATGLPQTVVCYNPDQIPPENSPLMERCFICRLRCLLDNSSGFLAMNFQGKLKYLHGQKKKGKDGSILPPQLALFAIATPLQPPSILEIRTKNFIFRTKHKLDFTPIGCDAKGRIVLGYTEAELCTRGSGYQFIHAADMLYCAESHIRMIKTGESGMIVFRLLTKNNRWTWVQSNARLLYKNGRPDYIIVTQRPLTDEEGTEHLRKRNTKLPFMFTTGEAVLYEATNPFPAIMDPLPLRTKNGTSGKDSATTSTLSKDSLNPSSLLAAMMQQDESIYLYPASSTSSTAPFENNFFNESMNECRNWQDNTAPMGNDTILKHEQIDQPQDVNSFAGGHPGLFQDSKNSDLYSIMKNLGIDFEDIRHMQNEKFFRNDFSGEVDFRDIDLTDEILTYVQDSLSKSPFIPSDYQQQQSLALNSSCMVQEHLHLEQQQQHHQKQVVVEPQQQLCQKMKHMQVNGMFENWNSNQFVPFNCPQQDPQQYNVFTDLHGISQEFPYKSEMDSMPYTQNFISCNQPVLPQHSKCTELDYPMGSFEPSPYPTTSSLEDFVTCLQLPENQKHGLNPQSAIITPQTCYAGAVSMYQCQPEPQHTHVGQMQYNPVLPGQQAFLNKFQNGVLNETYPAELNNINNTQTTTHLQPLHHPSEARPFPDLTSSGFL

Experiment [5] can be described thus: ATG_AP_1_CIS: Attagene CIS-FACTORIAL HepG2 Assay for human Activator Protein 1 (AP-1) (AID 2282931). As to conditions: HepG2 Attagene cis-factorial AP-1 reporter mRNA; actives raise or lower the signal. The essentials:
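Transient MRTU transfection of HepG2 → 24 h chemical treatment → RNA isolation, RT-PCR, 6-FAM labelling, HpaI digest → capillary electrophoresis. Fit: bidirectional, DMSO negative control.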

Experiment [6] is described as follows: ATG_AP_2_CIS: Attagene CIS-FACTORIAL HepG2 Assay for human Activator Protein 2 (AP-2) (AID 2282932). Conditions: HepG2 AP-2 cis-reporter, Attagene transcription factor profiling; actives raise or lower the signal. The essentials:
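Read-out: fluorescent reporter mRNA via RT-PCR and capillary electrophoresis, 24 h post-dose in transiently transfected HepG2. Endogenous factors drive cis-promoter reporters; gain or loss of signal fitted bidirectionally against DMSO.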

Experiment [7] is described as follows: ATG_BRE_CIS: Attagene CIS-FACTORIAL HepG2 Assay for human Bone Morphogenetic Protein (BMP) Response Element (BRE) (AID 2282933). As to conditions: HepG2 BMP response element reporter, Attagene transcription factor profiling; actives raise or lower the signal. The essentials:
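A HepG2 multiplex reporter system measured inducible reporter mRNA 24 h post-dosing. Detection: RT-PCR, 6-FAM primer extension, HpaI digestion, capillary electrophoresis. Activity fitted bidirectionally relative to DMSO.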

The nature of experiment [8]: ATG_E_Box_CIS: Attagene CIS-FACTORIAL HepG2 Assay for human Enhancer Box (E-box) (AID 2282936). Conditions: HepG2 E-box cis-reporter transcription, actives raise or lower the signal. The essentials: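 Transiently transfected HepG2, endogenous TF-driven reporters, 24 h dosing. Readout: RT-PCR plus capillary electrophoresis of fluorescent reporter fragments. Gain or loss of signal fitted bidirectionally against DMSO baseline.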

Experiment [9] can be described thus: ATG_M_61_CIS: Attagene CIS-FACTORIAL HepG2 Assay for M61 Transcription Factor (Internal Marker) (AID 2282937). Conditions: HepG2 Attagene CIS-FACTORIAL M61 internal marker reporter; actives raise or lower the signal. The essentials:
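Human liver HepG2, transient MRTU transfection (cis promoter elements), 24 h compound. Total RNA → oligo(dT) RT → PCR → FAM label → HpaI → CE. Internal background marker; bidirectional fitting, DMSO = baseline.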

Experiment [10] is described as follows: ATG_M_19_CIS: Attagene CIS-FACTORIAL HepG2 Assay for M19 Transcription Factor (Internal Marker) (AID 2282939). Conditions: HepG2 Attagene CIS-FACTORIAL M19 internal marker reporter; actives raise or lower the signal. The method in brief:
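Chemical-treated HepG2 (24 h) with MRTU constructs; reporter transcripts detected by fluorescent RT-PCR fragment analysis on capillary electrophoresis. Internal background marker, DMSO as baseline.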

Experiment [11] can be described thus: ATG_ERE_CIS: Attagene CIS-FACTORIAL HepG2 Assay for Estrogen Response Element (ERE) (AID 2282940). Conditions: HepG2 ERE cis-reporter, Attagene RNA transcript; actives raise or lower the signal. The essentials:
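Human liver cells (HepG2) bearing transiently transfected, promoter-regulated reporter units were exposed 24 h. Reporter mRNA induction was detected by capillary electrophoresis of labelled RT-PCR products and fitted bidirectionally to DMSO.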

Experiment [12] is described as follows: ATG_Ets_CIS: Attagene CIS-FACTORIAL HepG2 Assay for human Erythroblast Transformation Specific (ETS) (AID 2282941). As to conditions: HepG2 ETS cis-reporter transcription, actives raise or lower the signal. The essentials:
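RT-PCR/capillary electrophoresis fluorescence read-out of reporter mRNA; HepG2 transient multi-reporter transfection; 24 h compound exposure; gain or loss of signal fitted bidirectionally relative to DMSO.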

Experiment [13] concerns the target Hepatocyte nuclear factor 3-beta (Homo sapiens) (UniProt Q9Y261). Put plainly: ATG_FoxA2_CIS: Attagene CIS-FACTORIAL HepG2 Assay for human Forkhead box A2 (FOXA2) (AID 2282942). Conditions: HepG2 cis-reporter transcription factor activity, 24 h; actives raise or lower the signal. The method in brief:
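Transient MRTU transfection of HepG2 liver cells; 24 h treatment; total RNA → oligo(dT) RT → PCR → FAM primer extension → HpaI cut → CE. Bidirectional fit vs DMSO.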

Experiment [14] is described as follows: ATG_FoxO_CIS: Attagene CIS-FACTORIAL HepG2 Assay for human Forkhead box O (FoxO) (AID 2282943). Conditions: HepG2 Attagene cis-reporter, FoxO element, mRNA; actives raise or lower the signal. The method in brief:
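HepG2 cells transiently transfected with cis-element-driven reporter units report endogenous FoxO activity. After 24 h chemical exposure, reporter mRNA quantified by RT-PCR, fluorescent labeling, HpaI digestion and capillary electrophoresis; bidirectional fit versus DMSO.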

Experiment [15] is described as follows: ATG_GATA_CIS: Attagene CIS-FACTORIAL HepG2 Assay for human GATA Binding Protein (AID 2282944). Conditions: HepG2 GATA cis-element reporter, Attagene multiplex mRNA; actives raise or lower the signal. The method in brief:
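Transfected cis-reporter HepG2 cells were treated with chemicals for 24 hours. Total RNA was then converted to cDNA, amplified with reporter-specific primers and analysed by fluorescent capillary electrophoresis, using DMSO-treated wells as baseline.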

Experiment [16] is described as follows: ATG_GLI_CIS: Attagene CIS-FACTORIAL HepG2 Assay for human Zinc Finger Protein GLI1 (AID 2282945). As to conditions: HepG2, Attagene cis-factorial reporter mRNA, GLI element; actives raise or lower the signal. The essentials: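 Transiently transfected HepG2 cells report endogenous transcription factor activity via cis-element-driven reporter units. After 24 h compound exposure, reporter mRNA was measured by RT-PCR with capillary electrophoresis; bidirectional fitting against DMSO baseline.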

Experiment [17] concerns the target Transcription factor E2F1 (Homo sapiens) (UniProt Q01094). Briefly: ATG_E2F_CIS: Attagene CIS-FACTORIAL HepG2 Assay for human E2F Transcription Factor 1 (AID 2282935). As to conditions: HepG2 Attagene cis-reporter, E2F reporter RNA transcripts; actives raise or lower the signal. The method in brief:
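Transient MRTU transfection of HepG2; 24 h compound exposure; RNA → oligo(dT) RT → PCR → FAM label → HpaI cut → CE fluorescence. Gain/loss of signal fit against DMSO.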

A short description of experiment [18]: ATG_EGR_CIS: Attagene CIS-FACTORIAL HepG2 Assay for human Early Growth Response 1 (EGR1) (AID 2282938). Conditions: HepG2 Attagene CIS-FACTORIAL EGR reporter mRNA; actives raise or lower the signal. The essentials: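 Transient transfection of human HepG2 with multiple cis-regulated reporter units, chemical exposure 24 h, total RNA isolated. Reverse transcription, PCR, fluorescent labelling and capillary electrophoresis quantify reporter transcripts; activity fitted bidirectionally against DMSO.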

For experiment [19], the target named is Retinoic acid receptor alpha (Homo sapiens) (UniProt P10276). Briefly: ATG_DR5_RAR_CIS: Attagene CIS-FACTORIAL HepG2 Assay for human Retinoic Acid Receptor Alpha (RARE), DR5 submotif (AID 2282934).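 On AC50: reporter responds to endogenous RAR alpha beta and gamma in HepG2 not RARA alone.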 Conditions: HepG2 Attagene cis-factorial RARE DR5 reporter, mRNA; actives raise or lower the signal. The method in brief:
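HepG2 cells transiently transfected with multiplexed reporter units; DR5 cis-element drives reporter through endogenous transcription factors. After 24 h dosing, reporter mRNA quantified by RT-PCR, fluorescent labeling, HpaI digestion and capillary electrophoresis; bidirectional fitting versus DMSO.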

Molecules are shown by their SMILES. Calls of active or inactive are those of the source. How the source made its calls: active means hit-call score of the fitted dose curve at least 0.9, where 1 is the maximum; inactive means score below 0.9.

Retinoic acid receptor alpha (Homo sapiens), sequence (P10276 whole entry, looked up): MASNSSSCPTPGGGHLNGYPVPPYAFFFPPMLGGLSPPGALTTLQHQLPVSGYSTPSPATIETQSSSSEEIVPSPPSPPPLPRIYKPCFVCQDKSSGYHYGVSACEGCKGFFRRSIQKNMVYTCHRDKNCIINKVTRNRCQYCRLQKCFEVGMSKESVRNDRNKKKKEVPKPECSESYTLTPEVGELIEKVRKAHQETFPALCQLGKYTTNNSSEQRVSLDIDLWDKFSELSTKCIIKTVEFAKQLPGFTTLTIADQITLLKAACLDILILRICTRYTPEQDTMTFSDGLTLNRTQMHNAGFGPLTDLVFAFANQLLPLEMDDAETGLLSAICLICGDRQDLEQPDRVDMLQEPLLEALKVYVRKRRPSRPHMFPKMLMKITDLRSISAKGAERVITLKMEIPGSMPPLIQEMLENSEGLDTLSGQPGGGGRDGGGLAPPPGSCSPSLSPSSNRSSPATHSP
Transcription factor E2F1 (Homo sapiens), sequence (Q01094 whole entry, looked up): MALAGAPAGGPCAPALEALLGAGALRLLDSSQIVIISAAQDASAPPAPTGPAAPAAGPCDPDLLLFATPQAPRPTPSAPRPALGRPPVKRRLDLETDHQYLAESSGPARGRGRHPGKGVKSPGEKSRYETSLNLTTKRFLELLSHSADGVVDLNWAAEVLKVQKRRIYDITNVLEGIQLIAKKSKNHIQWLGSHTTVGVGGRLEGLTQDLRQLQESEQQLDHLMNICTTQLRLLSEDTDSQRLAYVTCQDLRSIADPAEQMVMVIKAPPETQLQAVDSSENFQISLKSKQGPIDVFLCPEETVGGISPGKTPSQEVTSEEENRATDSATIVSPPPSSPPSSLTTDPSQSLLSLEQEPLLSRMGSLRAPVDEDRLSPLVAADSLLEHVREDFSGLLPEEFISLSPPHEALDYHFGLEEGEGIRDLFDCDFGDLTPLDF
Hepatocyte nuclear factor 3-beta (Homo sapiens), sequence (Q9Y261 whole entry, looked up): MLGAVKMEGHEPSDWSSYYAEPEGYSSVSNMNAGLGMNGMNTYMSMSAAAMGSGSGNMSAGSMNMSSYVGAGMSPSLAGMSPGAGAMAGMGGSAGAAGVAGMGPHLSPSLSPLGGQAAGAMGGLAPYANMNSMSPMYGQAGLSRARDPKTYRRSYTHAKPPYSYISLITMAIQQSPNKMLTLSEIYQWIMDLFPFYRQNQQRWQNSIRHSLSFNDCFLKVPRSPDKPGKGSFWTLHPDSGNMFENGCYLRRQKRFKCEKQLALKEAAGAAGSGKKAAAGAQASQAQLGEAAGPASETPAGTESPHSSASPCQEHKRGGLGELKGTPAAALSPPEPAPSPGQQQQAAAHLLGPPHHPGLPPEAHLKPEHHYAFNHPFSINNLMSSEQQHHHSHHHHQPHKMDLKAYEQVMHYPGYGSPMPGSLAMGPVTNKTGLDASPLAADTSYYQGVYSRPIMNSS

For the compound `C[C@]12C=CC(=O)C=C1CC[C@H]1[C@@H]3C[C@@H](O)[C@](O)(C(=O)CO)[C@@]3(C)C[C@H](O)[C@@]12F`, the result in experiment [1], in experiment [2], in experiment [3], in experiment [4], in experiment [5] and in experiment [6] was inactive. Also, the compound was classed as inactive in experiment [7], in experiment [8], in experiment [9], in experiment [10], in experiment [12] and in experiment [13]. The compound was called inactive in [14], in experiment [15] and in experiment [16]. Besides, the AC50 in experiment [11] is 17.8 µM (active).

Regarding `CCOC(N)=O`, the call in [1], in experiment [2], in experiment [3], in experiment [5], in [6] and in [7] was inactive. The compound was called inactive in experiment [17], in experiment [8], in [9], in experiment [18], in [10] and in [11]. Further, the result in experiment [12], in experiment [13], in experiment [14], in experiment [15] and in [16] was inactive.

For `OCCOCCOCCO`, the result in experiment [1], in experiment [2], in experiment [3], in experiment [5], in experiment [6] and in experiment [7] was inactive. In addition, the outcome in experiment [8], in [9], in [18], in experiment [10], in [11] and in [12] was inactive. Moreover, the call in experiment [13], in experiment [14], in experiment [15] and in [16] was inactive.

Turning to `Cc1ncc([C@@H](CCCCCCc2ccc3c(n2)NCCC3)CC(=O)O)cn1`, the compound was called inactive in experiment [1], in experiment [2], in experiment [3], in [4], in experiment [6] and in [7]. Also, the result in experiment [8], in experiment [9], in experiment [10], in [11], in [12] and in experiment [13] was inactive. For the same compound, the compound was called inactive in experiment [14], in experiment [15] and in experiment [16]. Also, the AC50 in [5] is 0.0172 µM (active).

Consider `CCCc1ccccc1`, for which the compound was called inactive in experiment [1], in [2], in [3], in experiment [5], in [6] and in experiment [7]. For the same compound, the compound was classed as inactive in experiment [19], in [17], in experiment [8], in experiment [9], in experiment [10] and in experiment [11]. Moreover, the result in experiment [12], in experiment [13], in [14], in experiment [15] and in experiment [16] was inactive.

With `NC(=O)NN=Cc1ccc([N+](=O)[O-])o1`, the compound was called inactive in [1], in experiment [3], in [4], in experiment [6], in experiment [7] and in [17]. Moreover, the compound was classed as inactive in [9], in [18], in [10], in [11], in experiment [12] and in experiment [13]. Also, the compound was classed as inactive in experiment [14], in experiment [15] and in experiment [16]. In addition, the AC50 in [2] is 17.2 µM (active); in [5] it was 64.4 µM (active); in experiment [8], 113 µM (active).

Consider `CCCOc1ccc(S(=O)(=O)N2CCN(CC)CC2)cc1-c1nc2c(CC)n(Cc3ccccn3)nc2c(=O)[nH]1`, for which the result in experiment [1], in experiment [2], in experiment [4], in experiment [5], in [6] and in [7] was inactive. Moreover, the result in [19], in [8], in [9], in [10], in experiment [11] and in experiment [12] was inactive. Besides, the compound was classed as inactive in experiment [13], in [14], in experiment [15] and in experiment [16]. Besides, the AC50 in experiment [3] is 150 µM (active).

Regarding `COc1cc(C(C)C)c2c(c1)S(=O)(=O)N(COc1cc(=O)n3cccc(OCCN4CCCCC4)c3n1)C2=O`, the AC50 in [1] is 3.96 µM (active); in experiment [2] it was 2.2 µM (active); in experiment [3] it was 0.643 µM (active); in experiment [5], 2.24 µM (active); in [19], 0.812 µM (active); in experiment [9], 12.3 µM (active). Also, the AC50 is 2.02 µM (active) in [12] and 14.1 µM (active) in experiment [15]. For the same compound, the outcome in experiment [4], in experiment [6], in [7], in experiment [8], in [10] and in experiment [11] was inactive. For the same compound, the result in experiment [13], in experiment [14] and in experiment [16] was inactive.

The values are drawn from PubChem BioAssay (EPA / NIEHS).
